# Screening results: PubChem, several laboratories
# TMEM16A act: mouse TMEM16A channel activation, primary screen. Q8BHY3. actives 0.3% (n = 340,000). HEK293 TMEM16A/YFP-H148Q/I152L, iodide quench fluorescence; stronger effect = lower value. B-score at 10 µM. AID 623877;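 active = fluorescence-ratio B-score plate-corrected deviation score at least 3 library SD below zero, with starting fluorescence score within 5 deviations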;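 note: channel opened by trigger with iodide after compound preincubation; score built on the fluorescence ratio of max minus min over baseline; more negative score means more quench and so TMEM16A activation or potentiation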
# HTR2A ag: mouse HTR2A agonism via beta-arrestin recruitment. CHO-K1 mHTR2A beta-arrestin complementation, luminescence; percent of 30 µM serotonin response. activation, % at 7.6 µM. actives 0.66% (n = 360,000);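 active = activation above a run cutoff, the mean activation of all tested compounds plus 3 SD, cut at about 14% in these data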
# TLR4-MyD88 BLA: inhibitors of human TLR4-MyD88 binding | HeLa CL3-4 TLR4/MyD88 BLA complementation, FRET ratio | inhibition, % at 8.4 µM | actives 0.18% (n = 200,000) | AID 861; in the data active = inhibition above about 25%
# Target sequence (O00206 whole entry, looked up): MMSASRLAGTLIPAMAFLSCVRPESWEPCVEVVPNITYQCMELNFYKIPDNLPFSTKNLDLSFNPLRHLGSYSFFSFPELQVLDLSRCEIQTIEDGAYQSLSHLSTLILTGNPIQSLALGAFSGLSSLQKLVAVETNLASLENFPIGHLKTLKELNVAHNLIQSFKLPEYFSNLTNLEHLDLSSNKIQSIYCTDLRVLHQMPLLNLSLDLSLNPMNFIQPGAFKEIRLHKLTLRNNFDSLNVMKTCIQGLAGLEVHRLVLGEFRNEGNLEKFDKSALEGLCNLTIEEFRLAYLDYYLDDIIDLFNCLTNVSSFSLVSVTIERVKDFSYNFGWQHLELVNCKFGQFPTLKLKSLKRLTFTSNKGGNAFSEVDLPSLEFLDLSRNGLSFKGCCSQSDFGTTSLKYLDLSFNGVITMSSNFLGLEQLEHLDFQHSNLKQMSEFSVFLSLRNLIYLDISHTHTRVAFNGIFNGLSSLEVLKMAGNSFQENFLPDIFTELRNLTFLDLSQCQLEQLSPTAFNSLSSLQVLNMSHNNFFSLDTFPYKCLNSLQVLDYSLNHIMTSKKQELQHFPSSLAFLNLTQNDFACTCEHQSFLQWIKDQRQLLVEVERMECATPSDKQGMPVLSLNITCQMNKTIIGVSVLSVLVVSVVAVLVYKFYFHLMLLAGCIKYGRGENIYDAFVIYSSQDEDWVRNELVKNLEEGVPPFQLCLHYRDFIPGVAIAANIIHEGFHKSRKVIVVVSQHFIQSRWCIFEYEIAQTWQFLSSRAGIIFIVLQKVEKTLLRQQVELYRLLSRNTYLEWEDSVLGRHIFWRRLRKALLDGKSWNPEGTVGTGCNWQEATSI
# Target sequence (Q99836 whole entry, looked up): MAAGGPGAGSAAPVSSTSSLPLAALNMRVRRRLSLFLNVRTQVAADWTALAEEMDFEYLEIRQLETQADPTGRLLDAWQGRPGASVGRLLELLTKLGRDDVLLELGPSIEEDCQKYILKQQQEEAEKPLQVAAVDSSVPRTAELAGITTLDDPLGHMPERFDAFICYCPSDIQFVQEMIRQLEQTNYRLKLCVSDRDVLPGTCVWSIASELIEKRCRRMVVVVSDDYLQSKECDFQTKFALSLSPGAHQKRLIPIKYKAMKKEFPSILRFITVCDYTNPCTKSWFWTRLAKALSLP
# TLR9-MyD88 inh: inhibitors of human TLR9-MyD88 binding; Q9NR96+Q99836; CHO BLA complementation TLR9-MyD88, CCF4 FRET ratio; inhibition, % at 4.98 µM; actives 0.21% (n = 340,000); AID 504734;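 active = inhibition above the mean over all tested compounds plus 3 SD, cut at about 21% in these data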
# NOD2 RIPK2 PPI: NOD2-RIPK2 protein interaction inhibition; actives 0.38% (n = 360,000); CHO BLA complementation NOD2-RIPK2, CCF4 ratio; inhibition, % at 4.98 µM; AID 624267; O43353; in the data active = inhibition above about 21%
# ANO1 block: blocks the mouse calcium-activated chloride channel TMEM16A | Q8BHY3 | HEK293 TMEM16A/YFP iodide influx fluorescence, ionomycin | normalized B-score (activity score, 25-100; higher = stronger inhibition) at 10 µM | actives 1.2% (n = 310,000) | AID 588511;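 active = ratio plate-corrected score three or more library SD toward inhibition, starting fluorescence score within five deviations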;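 note: score derived from kinetic fluorescence span divided by baseline fluorescence per well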
# TMEM16A reconf: reconfirmed blocker of mouse TMEM16A calcium-activated chloride channel; shares compounds with ANO1 block; HEK293 TMEM16A/YFP-H148Q, iodide quench fluorescence; ionomycin added to raise cell calcium; inhibition, % at 10 µM; actives 39% (n = 2,300); AID 652189;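 active = mean duplicate percent inhibition, scaled so buffer wells are 0 and the reference blocker 100, over three buffer SD above buffer mean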
# TMEM16A Ca cntr: counter-screen for TMEM16A inhibitors: effect on calcium mobilization; TMEM16A/YFP HEK293, Fluo4 calcium mobilization; actives 2% (n = 2,300); AID 652231; shares compounds with ANO1 block; calcium response (% of ionomycin), % at 10 µM;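 active = duplicate-averaged calcium signal over 20% of the ionomycin maximum, relative to buffer baseline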;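 note: each well's signal is peak minus trough fluorescence divided by its pre-addition baseline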
# Parental YFP cnt: counter-screen for TMEM16A inhibitors: effect in parental YFP-HEK293 cells. shares compounds with ANO1 block. iodide YFP quench, ionomycin. YFP ratio F(max-min)/F0 at 10 µM. 2,300 tested, under 10 active. AID 652233;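 active = yellow fluorescent protein signal ratio exceeding the buffer control mean by over 5 SD of those controls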;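 note: ratio is mean of duplicate wells from kinetic YFP trace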
# ClC-1 inh: rat ClC-1 inhibition, TMEM16A specificity screen. shares compounds with ANO1 block. AID 652236. 2,300 tested, under 10 active. CHO ClC-1-YFP, iodide influx fluorescence quench; iodide control reads 0, buffer control 100. ratio percent, % at 10 µM;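 active = duplicate-mean ratio percent above the mean of iodide-only control wells, which defines zero, plus 5 of their SD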;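 note: higher percent means stronger block of ClC-1 iodide influx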
# Numbers stand for hits; – = inactive; · = no result given; ! = a repeat was not active. Compounds with a hit are over-represented: about 2.4% of the library has one in this group of screens.
SMILES,TMEM16A act,HTR2A ag,TLR4-MyD88 BLA,TLR9-MyD88 inh,NOD2 RIPK2 PPI,ANO1 block,TMEM16A reconf,TMEM16A Ca cntr,Parental YFP cnt,ClC-1 inh
CCC(=O)N(CC)C1=C(O)c2ccccc2C(=O)C1=O,–,–,–,–,–,25,26%,–,–,–
Cc1ccc(C2CC2C(=O)NNC(=S)Nc2cccc(Cl)c2)cc1 (configuration not stated),–,–,–,–,–,25,23.0%,–,–,–
C=CCSC1=C(C#N)C(c2ccc(OCC)cc2)CC(=O)N1 (configuration not stated),–,–,–,–,–,100,–,–,–,–
CCn1c(SCC(=O)Nc2ccc(S(=O)(=O)Nc3ccccn3)cc2)nnc1-c1ccncc1,–,–,–,–,–,–,·,·,·,·
CN(C)CCNC(=O)c1cccc(-c2cnc3c(NC=O)cc(-c4ccc(F)cc4)cn23)c1,·,–,·,·,–,·,·,·,·,·
Cc1cc(-c2ccccc2)n[nH]1,–,–,–,–,–,–,·,·,·,·
N=c1n(Cc2ccc(Cl)cc2)c2ccccc2n1CC(O)COc1ccccc1 (configuration not stated),–,–,–,–,–,25,27.5%,–,–,–
COc1ccc(-c2noc(N3CCC(C(=O)Nc4ccc(OC)cc4OC)CC3)n2)cc1,–,–,·,–,–,–,·,·,·,·
CN(C)S(=O)(=O)c1cccc(NC(=O)c2cc(=O)[nH]c3ccccc23)c1,–,–,–,–,–,–,·,·,·,·
COc1ccc(CC2(CO)CCN(Cc3ccncc3)CC2)cc1,–,–,–,–,–,–,·,·,·,·
O=C1c2ccccc2C(=O)N1c1ccc(Cl)cc1,·,·,–,·,·,–,·,·,·,·
CCN(CC)CCCOc1ccc(Cl)c(Cl)c1,–,–,–,–,–,100,–,–,–,–
Nn1c(SCC(=O)Nc2ccccc2F)nnc1C1CCCCC1,–,–,·,–,–,–,·,·,·,·
Cc1cc(Cl)ccc1OCC(=O)Nc1ccccc1N1CCOCC1,–,–,–,–,–,100,22.5%,–,–,–
CCN(C(=O)COC(=O)c1cnc(C)cn1)C1CCCCC1,–,–,–,–,–,100,–,–,–,–
O=C(Nc1ccc2c(c1)OCO2)N1CCN(C(=O)C2CCCO2)CC1 (configuration not stated),–,–,–,–,–,25,–,–,–,–
O=C(NCc1ccco1)c1ccccc1NS(=O)(=O)c1ccc(Br)s1,–,–,–,–,–,100,–,–,–,–
CC1CCCCC1NC(=O)CSc1nnc(COc2ccc(Cl)cc2)o1 (configuration not stated),–,–,·,–,–,–,·,·,·,·
CSc1ncc(Cl)c(C(=O)C(C#N)c2nc3c(C)cc(C)cc3c(=O)[nH]2)n1 (configuration not stated),–,–,–,–,–,100,59.0%,–,–,–
Cn1c(SCCS(=O)(=O)c2ccc(Cl)cc2)nnc1-c1ccccc1,–,–,–,–,–,–,·,·,·,·
CCN(CC)S(=O)(=O)c1cc(C(=O)OCC(=O)Nc2cccc(S(=O)(=O)N(C)C)c2)ccc1F,–,–,–,–,–,25,–,–,–,–
Cc1cccc2c(CC(=O)O)noc12,–,–,–,–,–,–,·,·,·,·
O=C(O)c1ccccc1N/N=C/c1cc(Br)cc(Br)c1O,–,–,·,–,–,25,78.5%,–,–,–
